Experimental findings from PubChem BioAssay (NCI) are described below.

Compounds without any hit were thinned out: in the full panel of roughly 83,000, 20% have a hit.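 Assay: single dose, 48 h. Readout: percent growth (0 = no net growth; negative = cell death). Active: <10.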 Values without a mark were called inactive. Active and inactive are the calls of the source.

Among the test systems are NCI-H23 lung; NCI-H226 lung; NCI-H322M lung; HOP-62 NSCLC; NCI-H460 lung; HOP-92 NSCLC; NCI-H522 lung; A549/ATCC NSCLC; 786-0 renal; COLO 205 colon; DU-145 prostate; K-562 leukemia; MALME-3M melanoma; RXF 393 renal; SF-268 CNS; SF-295 CNS; SF-539 CNS; UACC-257 melanoma; M14 melanoma; MDA-MB-231 breast.
Test in all cases: NCI-60 one-dose screen, 48 h (100 = growth as untreated, 0 = no growth, -100 = all killed)
Holding throughout (conditions): 10 µM

For `COC(=O)c1[nH]c(=O)c(C#N)c(C(=O)OC)c1C(=O)c1ccccc1`, the growth with NCI-H23 lung is 95.4%; in the assay with NCI-H226 lung it was 97.7%; in the assay on NCI-H322M lung, 101%; in the assay with HOP-62 NSCLC, 94.2%; in the assay on NCI-H460 lung, 102%; in the assay with HOP-92 NSCLC, 101%. The growth in the assay on NCI-H522 lung was 99.7%; with A549/ATCC NSCLC, 93.7%; in the assay on 786-0 renal it was 100%; with COLO 205 colon it was 123%; in the assay on DU-145 prostate, 104%; in the assay with K-562 leukemia, 102%. The growth was 96.8% with MALME-3M melanoma; 122% in the assay on RXF 393 renal; 99.4% in the assay with SF-268 CNS; 96.2% in the assay with SF-295 CNS; 97.1% in the assay with SF-539 CNS; 86.1% with UACC-257 melanoma. The growth in the assay with M14 melanoma was 107%.
For the compound `Nc1nc2c(c(-c3nc(N)nc4c3CCc3ccccc3-4)n1)CCc1ccccc1-2`, the growth was 97.4% with NCI-H23 lung; 89.9% with NCI-H226 lung; 115% with NCI-H322M lung; 91.4% in the assay with HOP-62 NSCLC; 117% with NCI-H460 lung; 95.1% in the assay on HOP-92 NSCLC. Moreover, the growth is 99.1% in the assay on NCI-H522 lung; 106% with A549/ATCC NSCLC; 110% with 786-0 renal; 116% with COLO 205 colon; 107% in the assay with DU-145 prostate; 99.2% in the assay on K-562 leukemia. Moreover, the growth is 85.3% in the assay on MALME-3M melanoma; 115% in the assay with RXF 393 renal; 103% with SF-268 CNS; 99.5% with SF-295 CNS; 93.1% with SF-539 CNS; 109% in the assay on UACC-257 melanoma. Besides, the growth in the assay on M14 melanoma is 105%.
Consider `COc1ccc(-c2cc(-c3cc(-c4ccc(OC)cc4)nc(N)n3)nc(N)n2)cc1`, for which the growth is 102% in the assay on NCI-H23 lung; 99.4% in the assay with NCI-H226 lung; 94.3% in the assay with NCI-H322M lung; 94.7% in the assay with HOP-62 NSCLC; 99.5% in the assay with NCI-H460 lung; 105% in the assay on HOP-92 NSCLC. Further, the growth with NCI-H522 lung is 100%; in the assay with A549/ATCC NSCLC, 97.8%; with 786-0 renal, 103%; in the assay with COLO 205 colon, 107%; in the assay with DU-145 prostate it was 102%; in the assay on K-562 leukemia, 98.9%. The growth in the assay on MALME-3M melanoma is 91.2%; in the assay with RXF 393 renal, 101%; in the assay on SF-268 CNS it was 102%; in the assay on SF-295 CNS, 96.2%; with SF-539 CNS, 98.1%; in the assay on UACC-257 melanoma, 99.4%. The growth in the assay on M14 melanoma is 104%.
Take `Nc1nc(N)c2cc(S(=O)(=O)c3cccc(C(F)(F)F)c3)ccc2n1`: the growth in the assay with NCI-H23 lung is 53.5%; with NCI-H226 lung it was 69.2%; with NCI-H322M lung, 52.1%; with HOP-62 NSCLC, 76.6%; in the assay on NCI-H460 lung it was 16.8%; in the assay with HOP-92 NSCLC, 55.7%. Further, the growth with NCI-H522 lung was 63.9%; with A549/ATCC NSCLC, 15.9%; in the assay on 786-0 renal, 38.1%; in the assay on COLO 205 colon, 62.5%; in the assay on DU-145 prostate it was 48%; with K-562 leukemia, 17.7%. Further, the growth in the assay on MALME-3M melanoma was 63.8%; in the assay with MDA-MB-231 breast, 67.9%; with RXF 393 renal, 62.2%; with SF-268 CNS, 29.2%; in the assay on SF-539 CNS, 51.4%; in the assay with UACC-257 melanoma it was 43.7%. The growth in the assay with M14 melanoma is 44.5%.
As for `CCCCNC(=O)C(=O)NCCCC`, the growth was 105% in the assay with NCI-H23 lung; 106% in the assay with NCI-H226 lung; 104% in the assay on NCI-H322M lung; 108% in the assay with HOP-62 NSCLC; 115% in the assay on NCI-H460 lung; 104% in the assay on HOP-92 NSCLC. In addition, the growth in the assay with NCI-H522 lung was 112%; with A549/ATCC NSCLC, 111%; in the assay with 786-0 renal, 101%; with COLO 205 colon it was 117%; in the assay with DU-145 prostate, 103%; in the assay with K-562 leukemia it was 108%. Besides, the growth with MALME-3M melanoma is 95.4%; with RXF 393 renal it was 107%; with SF-268 CNS it was 97.9%; with SF-295 CNS it was 102%; with SF-539 CNS, 101%; in the assay on UACC-257 melanoma it was 105%. Moreover, the growth in the assay on M14 melanoma was 104%.
With `COC(=O)c1cc(-c2ccc(Cl)c(Cl)c2)[nH]c(=O)c1C#N`, the growth with NCI-H23 lung is 107%; in the assay with NCI-H226 lung, 94.6%; in the assay on NCI-H322M lung it was 95.4%; with HOP-62 NSCLC it was 95.5%; in the assay with NCI-H460 lung it was 109%; in the assay on HOP-92 NSCLC, 91.4%. Further, the growth is 97.6% in the assay with NCI-H522 lung; 101% in the assay with A549/ATCC NSCLC; 91.7% with 786-0 renal; 114% in the assay with COLO 205 colon; 108% in the assay with DU-145 prostate; 108% with K-562 leukemia. The growth in the assay with MALME-3M melanoma was 89.1%; with RXF 393 renal, 109%; with SF-268 CNS, 102%; in the assay on SF-295 CNS it was 96.1%; in the assay on SF-539 CNS, 101%; in the assay with UACC-257 melanoma it was 98.4%. For the same compound, in the assay with M14 melanoma, the growth was 99.2%.
`CCN(CC)CCCC(C)Nc1ccnc(/C=C/c2ccc(Cl)cc2)c1` (stereo unspecified): the growth was 67.4% with NCI-H23 lung; 62.6% with NCI-H226 lung; 21.3% with NCI-H322M lung; 38.4% in the assay with HOP-62 NSCLC; 9.3% (active) in the assay with NCI-H460 lung; -19.8% (active) in the assay on HOP-92 NSCLC. In addition, the growth was -38.6% (active) with NCI-H522 lung; 9.38% (active) with A549/ATCC NSCLC; 45.2% in the assay on 786-0 renal; -64.4% (active) with COLO 205 colon; 49.6% in the assay with DU-145 prostate; 0.277% (active) in the assay with K-562 leukemia. For the same compound, the growth in the assay with MALME-3M melanoma is -60.6% (active); in the assay with MDA-MB-231 breast, -28.3% (active); with RXF 393 renal, -61.8% (active); in the assay on SF-268 CNS, 9.89% (active); in the assay on SF-539 CNS, -69.2% (active); in the assay on UACC-257 melanoma, -77.7% (active). Besides, in the assay on M14 melanoma, the growth was -85.9% (active).
Consider `CCOC(=O)c1cc(/C=C/c2cccc(Cl)c2)on1`, for which the growth in the assay with NCI-H23 lung is 81.1%; in the assay with NCI-H226 lung it was 95.1%; in the assay on NCI-H322M lung it was 96.1%; in the assay on HOP-62 NSCLC, 99.9%; with NCI-H460 lung, 99.3%; in the assay with HOP-92 NSCLC, 88.8%. Also, the growth was 74.6% in the assay on NCI-H522 lung; 104% in the assay on A549/ATCC NSCLC; 97.7% with 786-0 renal; 119% in the assay on COLO 205 colon; 95.2% in the assay with DU-145 prostate; 31.6% with K-562 leukemia. For the same compound, the growth with MALME-3M melanoma is 93.1%; with RXF 393 renal, 97.1%; with SF-268 CNS, 93.7%; in the assay on SF-295 CNS, 88.2%; with SF-539 CNS it was 89.6%; with UACC-257 melanoma, 108%. Further, the growth in the assay with M14 melanoma is 78.8%.
As to `CCS(=O)(=O)CCCl`, the growth in the assay with NCI-H23 lung was 101%; with NCI-H226 lung, 114%; in the assay with NCI-H322M lung, 97.1%; in the assay on HOP-62 NSCLC it was 105%; in the assay on NCI-H460 lung it was 109%; in the assay on HOP-92 NSCLC, 92.3%. Besides, the growth with NCI-H522 lung is 90%; in the assay with A549/ATCC NSCLC it was 97.4%; with 786-0 renal it was 105%; in the assay with COLO 205 colon it was 126%; in the assay with DU-145 prostate, 96.8%; in the assay on K-562 leukemia, 93%. The growth in the assay with MALME-3M melanoma was 93.3%; in the assay with RXF 393 renal it was 105%; in the assay on SF-268 CNS it was 106%; in the assay with SF-295 CNS, 102%; in the assay with SF-539 CNS it was 104%; with UACC-257 melanoma, 94.5%. Further, the growth with M14 melanoma was 94.4%.
